Measurements from ChEMBL document CHEMBL1961873, “Compounds: GSK PKIS; Assays: Nanosyn kinase panel” (2012).

Columns and labels:
[1] = molecular target: Dual specificity protein kinase CLK3 (Homo sapiens) (UniProt P49761); conditions: at 1 µM;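 also: each value is the mean inhibition of CLK3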
[2] = molecular target: Dual specificity tyrosine-phosphorylation-regulated kinase 1A (Homo sapiens) (UniProt Q13627); conditions: at 0.1 µM
[3] = molecular target: Dual specificity tyrosine-phosphorylation-regulated kinase 1A (Homo sapiens) (UniProt Q13627); conditions: at 1 µM
[4] = molecular target: Dual specificity tyrosine-phosphorylation-regulated kinase 1B (Homo sapiens) (UniProt Q9Y463); conditions: at 0.1 µM
Chain of Dual specificity tyrosine-phosphorylation-regulated kinase 1B (Homo sapiens) (Q9Y463 whole entry, looked up): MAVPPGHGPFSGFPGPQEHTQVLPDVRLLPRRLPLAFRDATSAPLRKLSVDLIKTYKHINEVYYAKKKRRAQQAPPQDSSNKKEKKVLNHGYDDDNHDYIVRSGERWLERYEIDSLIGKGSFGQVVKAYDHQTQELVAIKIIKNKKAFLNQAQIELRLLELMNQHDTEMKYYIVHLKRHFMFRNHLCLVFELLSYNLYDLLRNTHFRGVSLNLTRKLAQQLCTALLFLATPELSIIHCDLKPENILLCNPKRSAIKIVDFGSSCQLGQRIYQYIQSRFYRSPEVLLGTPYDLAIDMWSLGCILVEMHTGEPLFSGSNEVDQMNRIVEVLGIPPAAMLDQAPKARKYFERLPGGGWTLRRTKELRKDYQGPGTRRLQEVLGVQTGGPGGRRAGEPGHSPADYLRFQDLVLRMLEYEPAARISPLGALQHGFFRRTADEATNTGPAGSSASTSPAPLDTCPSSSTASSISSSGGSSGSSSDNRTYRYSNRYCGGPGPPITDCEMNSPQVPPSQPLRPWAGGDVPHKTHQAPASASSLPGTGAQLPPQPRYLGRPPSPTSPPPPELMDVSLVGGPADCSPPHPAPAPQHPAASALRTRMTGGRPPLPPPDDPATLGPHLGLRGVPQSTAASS

[5] = molecular target: Dual specificity tyrosine-phosphorylation-regulated kinase 1B (Homo sapiens) (UniProt Q9Y463); conditions: at 1 µM
[6] = molecular target: T1, Dual specificity tyrosine-phosphorylation-regulated kinase 2 (Homo sapiens) (UniProt Q92630); conditions: at 0.1 µM
T1 sequence (whole entry): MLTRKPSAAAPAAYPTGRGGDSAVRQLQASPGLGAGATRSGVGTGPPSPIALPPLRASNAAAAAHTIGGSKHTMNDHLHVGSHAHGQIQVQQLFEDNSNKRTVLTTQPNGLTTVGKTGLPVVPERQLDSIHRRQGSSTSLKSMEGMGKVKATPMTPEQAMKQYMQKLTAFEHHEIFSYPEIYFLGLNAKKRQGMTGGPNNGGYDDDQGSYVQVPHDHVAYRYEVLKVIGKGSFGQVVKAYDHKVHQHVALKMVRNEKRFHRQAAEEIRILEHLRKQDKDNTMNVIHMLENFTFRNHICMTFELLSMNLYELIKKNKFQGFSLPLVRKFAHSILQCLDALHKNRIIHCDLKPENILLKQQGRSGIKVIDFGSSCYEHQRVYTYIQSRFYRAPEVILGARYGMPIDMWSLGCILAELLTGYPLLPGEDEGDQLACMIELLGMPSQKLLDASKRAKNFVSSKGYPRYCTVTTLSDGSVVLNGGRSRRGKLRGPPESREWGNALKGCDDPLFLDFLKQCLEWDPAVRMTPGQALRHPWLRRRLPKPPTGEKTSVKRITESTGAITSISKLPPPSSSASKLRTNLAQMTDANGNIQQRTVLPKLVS

[7] = molecular target: T1, Dual specificity tyrosine-phosphorylation-regulated kinase 2 (Homo sapiens); conditions: at 1 µM
[8] = molecular target: Glycogen synthase kinase-3 alpha (Homo sapiens) (UniProt P49840); conditions: at 0.1 µM
Chain of Glycogen synthase kinase-3 alpha (Homo sapiens) (P49840 2-483 limits assumed): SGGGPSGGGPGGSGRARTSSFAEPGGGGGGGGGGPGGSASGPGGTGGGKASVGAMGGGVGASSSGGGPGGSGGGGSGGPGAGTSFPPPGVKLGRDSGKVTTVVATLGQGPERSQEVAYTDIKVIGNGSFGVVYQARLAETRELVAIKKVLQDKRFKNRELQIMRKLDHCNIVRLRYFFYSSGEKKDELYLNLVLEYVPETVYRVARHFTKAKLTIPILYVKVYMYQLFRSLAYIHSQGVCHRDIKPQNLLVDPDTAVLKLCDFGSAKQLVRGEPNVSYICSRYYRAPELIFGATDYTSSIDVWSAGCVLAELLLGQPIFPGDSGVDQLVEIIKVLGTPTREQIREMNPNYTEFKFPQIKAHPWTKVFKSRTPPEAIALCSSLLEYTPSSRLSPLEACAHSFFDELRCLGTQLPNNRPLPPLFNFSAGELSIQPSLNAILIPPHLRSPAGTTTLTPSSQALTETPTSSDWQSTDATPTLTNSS

[9] = molecular target: Glycogen synthase kinase-3 alpha (Homo sapiens) (UniProt P49840); conditions: at 1 µM
[10] = molecular target: Glycogen synthase kinase-3 beta (Homo sapiens) (UniProt P49841); conditions: at 0.1 µM;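 also: values are mean percent inhibition of GSK3B activity, from the GSK Published Kinase Inhibitor Set (PKIS) screening dataset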
Chain of Glycogen synthase kinase-3 beta (Homo sapiens) (P49841 whole entry, looked up): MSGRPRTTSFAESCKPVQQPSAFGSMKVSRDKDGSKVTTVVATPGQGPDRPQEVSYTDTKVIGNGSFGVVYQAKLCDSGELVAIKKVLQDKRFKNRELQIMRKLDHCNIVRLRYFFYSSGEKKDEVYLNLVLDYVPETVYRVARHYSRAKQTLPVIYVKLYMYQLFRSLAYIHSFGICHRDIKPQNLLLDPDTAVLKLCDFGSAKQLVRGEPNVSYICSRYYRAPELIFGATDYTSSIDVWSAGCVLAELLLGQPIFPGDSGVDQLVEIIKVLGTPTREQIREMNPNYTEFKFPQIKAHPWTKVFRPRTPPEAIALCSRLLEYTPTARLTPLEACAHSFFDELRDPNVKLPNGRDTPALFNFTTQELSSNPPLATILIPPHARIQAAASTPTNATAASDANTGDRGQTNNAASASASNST

Chain of Dual specificity protein kinase CLK3 (Homo sapiens) (P49761 whole entry, looked up): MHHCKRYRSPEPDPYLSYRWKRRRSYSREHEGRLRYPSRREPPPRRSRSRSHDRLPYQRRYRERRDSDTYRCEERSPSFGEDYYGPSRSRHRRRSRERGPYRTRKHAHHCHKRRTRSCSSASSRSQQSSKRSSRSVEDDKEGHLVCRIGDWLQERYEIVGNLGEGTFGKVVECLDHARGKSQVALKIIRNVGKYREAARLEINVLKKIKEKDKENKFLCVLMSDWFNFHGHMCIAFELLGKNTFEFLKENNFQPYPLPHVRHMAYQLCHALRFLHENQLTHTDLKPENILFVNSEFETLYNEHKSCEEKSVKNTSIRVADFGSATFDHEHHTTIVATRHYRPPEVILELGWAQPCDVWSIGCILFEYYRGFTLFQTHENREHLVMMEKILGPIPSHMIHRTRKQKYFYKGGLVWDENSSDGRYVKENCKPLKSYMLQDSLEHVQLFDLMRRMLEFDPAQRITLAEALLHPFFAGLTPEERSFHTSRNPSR

SMILES | inhibition [1] | inhibition [2] | inhibition [3] | inhibition [4] | inhibition [5] | inhibition [6] | inhibition [7] | inhibition [8] | inhibition [9] | inhibition [10]
COC(=O)Nc1nc2cc(Oc3cccc(NC(=O)Nc4cc(C(F)(F)F)ccc4F)c3)ccc2[nH]1 | 0.16% | -0.01% | 2.54% | -0.21% | 1.68% | -0.32% | -0.02% | 1.75% | 7.54% | 0.73%
COc1ccc2cc(-c3c(-c4ccncc4)nc(-c4ccc([S+](C)[O-])cc4)n3C)ccc2c1 (stereo unspecified) | 0.67% | 0.49% | 3.52% | -0.23% | 0.37% | 3.31% | 1.71% | 4.07% | 11.5% | 2.47%
CS(=O)(=O)CCN(CC#N)Cc1ccc(-c2ccc3ncnc(Nc4ccc(OCc5cccc(F)c5)c(Cl)c4)c3c2)o1 | -4.13% | -2.78% | -0.17% | -4.49% | -3.08% | 0.54% | 0.76% | -1.48% | 0.08% | -2.26%
COC(=O)Nc1nc2cc(Oc3ccc(NC(=O)Nc4cccc(C(=O)O)c4)cc3)ccc2[nH]1 | 0.74% | -4.02% | -1.76% | -3.44% | -1.48% | 0.41% | -0.17% | -2.54% | 1.82% | -2.48%
NS(=O)(=O)c1cccc(-c2ccc3c(NC(=O)C4CC4)n[nH]c3c2)c1 | 1.36% | 2.96% | 3.42% | 2.16% | 3.65% | -1.18% | -0.6% | 1.01% | 3.15% | –
NCc1ccc(-c2nc(-c3ccc(Cl)c(O)c3)c(-c3ccncc3)[nH]2)cc1 | 3.14% | 3.51% | 3.85% | 4.36% | 3.42% | 0.33% | 0.81% | 4.59% | 32.5% | 16.9%
Cc1nn(C)c2cc(N(C)c3ccnc(Nc4cccc(S(N)(=O)=O)c4)n3)ccc12 | 3.34% | 0.4% | 0.86% | -1.86% | -1.3% | 2.83% | 2.82% | 1.79% | 3.95% | 0.37%
CC1=C(C(=O)Nc2ccc3[nH]ncc3c2)C(c2ccc3ccccc3c2)CC(=O)N1 (stereo unspecified) | 4.72% | 3.4% | 5.32% | 2.6% | 3.67% | 0.96% | 1.61% | 2.64% | 5.8% | 2.72%
CS(=O)(=O)CCNCc1ccc(-c2ccc3ncnc(Nc4ccc(OCc5cccc(F)c5)c(C(F)(F)F)c4)c3c2)o1 | 0.98% | 2.19% | 1.7% | -1.48% | -1.44% | 2.83% | 3.42% | 1.48% | 0.2% | 0.25%
O=C1NC(=O)C(N2CCc3ccccc32)=C1c1ccc(Cl)cc1 | 2.44% | 3.12% | 4.67% | 0.13% | 1.08% | 3.3% | 3.36% | 3.79% | 14% | –
COc1cc2ncn(-c3cc(O[C@H](C)c4ccccc4Cl)c(C(N)=O)s3)c2cc1OC | 7.93% | -0.27% | 3.73% | -0.01% | 0.14% | 2.5% | 5.55% | 5.34% | 19.8% | 5.07%
CCn1c(-c2nonc2N)nc2ccncc21 | 0.52% | 0.1% | 2.88% | -0.02% | 0.71% | 1.94% | 2.17% | 0.52% | 7.82% | 0.08%
Fc1cccc(COc2ccc(Nc3ncnc4cc(-c5ccc[nH]5)sc34)cc2Cl)c1 | -1.03% | -2.81% | -0.45% | -3.77% | -3.25% | 1.57% | 1.07% | -2.13% | 2.99% | -2.64%
O=C1NC(=O)C(c2ccc(Cl)cc2)=C1Nc1ccc(Cl)c(C(=O)O)c1 | 4.58% | 3.92% | 17.2% | 3.26% | 8.51% | -2.12% | -1.19% | 21.4% | 72.1% | –
CN1CCC(C(=O)Nc2n[nH]c3nnc(-c4ccccc4)cc23)CC1 | 2.52% | 7.11% | 33.9% | 7.12% | 31.9% | 4.83% | 9.37% | 79.5% | 85.7% | –
COc1ccc(COc2ccc(Cc3cnc(N)nc3N)cc2OC)cc1 | -0.53% | 1.44% | 0.52% | 4% | 2.57% | -0.01% | 0.42% | 1.37% | 0.34% | 0.96%
COc1ccc(-c2nn3ncccc3c2-c2ccnc(Nc3ccc(Cl)c(C(F)(F)F)c3)n2)cc1 | 0.49% | -0.17% | 2.05% | -1.42% | 0.89% | 1.06% | 1.84% | 2.46% | 3.98% | 1.3%
